Values joined by “and” are separate entries in the source; they are usually repeats but may differ in a detail not shown here. Equal entries are not always repeated. The panel holds about 79,000 compounds, 15% with a hit somewhere; the sample as a whole holds those more often. Active and inactive are the calls of the source. Rule as the data show it: active = growth inhibition above about 70%; inactive = the rest.

This test in a line: NCI Yeast Anticancer Drug Screen. Data for the mec2-1 strain (AID 157). The following applies: S. cerevisiae mec2-1 strain, active compounds read high; at 50.0 µM unless noted. The procedure: Growth inhibition of yeast strains with defined genetic alterations is measured as a screen for potential anti-cancer activity. Selected strains with alterations in DNA damage repair or cell cycle control were exposed to compounds and growth inhibition was measured relative to vehicle treated controls. The strain used in this assay is mec2-1
As for `O=C(NC(=S)Nc1ccccc1F)c1cccc([N+](=O)[O-])c1`, the growth inhibition was 77.2% (active).

Take `OCC1C(CO)C2CC1C1N=NN(c3ccccc3)C21` (stereo not given): the growth inhibition was 4.3% (inactive). For `CN(C)c1ccc(Cc2ccc(N(C)C)cc2N)cc1` the value was 2.2% (inactive). Next, `Nc1ccc2c(C(F)(F)F)cc(=O)oc2c1`: -2.2% (inactive); `CCCCCCCCC(=O)NCO`: -10.9% (inactive); `CSc1nc(SC)c2cnn(CC3CO3)c2n1` (stereo not given): -15.2% (inactive). With `NN=C(c1ccc([N+](=O)[O-])cc1)c1ccc([N+](=O)[O-])cc1`, the growth inhibition is 0.55% (inactive).

Consider `Nc1nc2ncn(CCO)c2c(=O)[nH]1`, for which the growth inhibition is 1.95% (inactive). Next, `COc1ccc(C=O)c(Cl)c1OC`: 14.4% (inactive); `COC(=O)c1ccccc1CC1Cc2ccc3c(c2C1=O)CCCC3` (stereo not given): -65.7% (inactive).

Regarding `CC(C)N=C(N)N=C(N)N`, the growth inhibition was 13.5% (inactive). Next, `C/C=C/C=C/C(=O)OCCCC`: -0.65% (inactive); `Cc1c(Cl)cccc1NC(=O)COc1ccc(Cl)cc1`: 9.4% (inactive). Next, `CNCc1cc(Br)cc(Br)c1O`: -6.2% (inactive).

On to `Cn1c(=S)[nH]c2c(Cl)cc(Cl)cc2c1=O`, for which the growth inhibition is -30.6% (inactive).

For the compound `CN(C)c1ccc(O[Si](Oc2ccc(N(C)C)cc2)(Oc2ccc(N(C)C)cc2)Oc2ccc(N(C)C)cc2)cc1`, the growth inhibition is 37.2% (inactive). For the compound `N/N=C1/CCN2CCCc3cccc1c32`, the growth inhibition is 2.75% (inactive). With `CCN(CC)c1ccc2cc(C(=O)NCc3ccccc3)c(=N)oc2c1`, the growth inhibition is 15.8% (inactive). Next, `COC(=O)C1(CC(=O)c2c(C)[nH]c3ccccc23)NC(=S)NC(=O)C1C#N` (stereo not given): 14.7% (inactive); `O=C(NCCCCCSC(=O)c1ccccc1)c1ccccc1`: 4.6% (inactive). As to `CSc1nc(SC)c2ncn(C3CC(Oc4ccc(C)cc4)C(COc4ccc(C)cc4)O3)c2n1` (stereo not given), the growth inhibition was -5.75% (inactive).

For `OC1COC(OCc2ccccc2)C(O)C1O` (stereo not given), the growth inhibition was -25.7% (inactive) and -19.6% (inactive). Next, `C=CCOC(=O)NC(CC(C)C)C(=O)NCC(N)=O` (stereo not given): 1.9% (inactive); `O=C1/C(=C/c2cccc(Br)c2)Cc2ccccc21`: -7.9% (inactive); `CN(N=O)C(=O)NCCCCCNC(=O)N(C)N=O`: 12.8% (inactive). In the case of `C=C1CC[C@](C)(O)[C@@]2(C)CC[C@H]3C(=C(C)C)C(=O)C[C@]3(C)C[C@H]12`, the growth inhibition is 5.45% (inactive). For `Nc1cccc2c1nc(NCCO)c1ccccc12` the value was 3.5% (inactive); for `COC(=O)C1CCCCCCCCCCC12SCCCS2` (stereo not given), -11.4% (inactive). Next, `COc1ccc(C2Oc3cc(OC)c(O)cc3[C@@H]2C)cc1` (stereo not given in full): 28.6% (inactive). In the case of `CC1(C)SC(c2ccccc2)SC(c2ccccc2)S1` (stereo not given), the growth inhibition is 1.4% (inactive). `Nc1nc(Cl)c(C=O)c(NCC2(CO)CC(CCc3ccccc3)C2)n1` (stereo not given): the growth inhibition is 9.95% (inactive).

For `Cc1nc2c(cc1C(=O)NN)c(=O)n(C)c(=O)n2C`, the growth inhibition is -1.9% (inactive).

For the compound `ClN(Cl)c1nc(-c2ccccc2)nc(N(Cl)Cl)n1`, the growth inhibition was 29.6% (inactive). With `CN(C)c1ccc(/C=C2\C[N+](C)(C)C/C(=C\c3ccc(N(C)C)cc3)C2=O)cc1`, the growth inhibition is 3.4% (inactive). Next, `O=C1c2cc([N+](=O)[O-])ccc2-c2ccc3c4ccc5c6c(ccc(c7ccc1c2c73)c64)C(=O)c1cc([N+](=O)[O-])ccc1-5`: -10.6% (inactive). For `CN(C)c1ccc(-c2c3ccccc3nc3ccccc23)cc1`, the growth inhibition was 9.35% (inactive) and -6.05% (inactive). `CCCCCCCCC(=O)NCCOC`: the growth inhibition is 2.8% (inactive).

As to `O=[N+]([O-])c1cccc(Nc2nc(Cl)nc(Cl)n2)c1`, the growth inhibition is 21% (inactive). Next, `C#CCOC(=O)c1ccccc1`: -5.15% (inactive); `CCCc1cc2c(cc1CC#N)OCO2`: 19.4% (inactive).

The values are drawn from PubChem BioAssay (NCI).
